In the library only some 3.9% were active in any assay of this set; here they are far more common.
TROY signal inh: inhibitors of TROY-driven NF-kB signaling, primary screen, Q293 LMP1-TROYcd cells, NF-kB luciferase, uHTS | Q293 LMP1-TROYcd NF-kB luciferase reporter, 4 h | inhibition, % at 10 µM | 360,000 tested, 0.98% active | AID 1347056, 2019;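 active = compounds whose plate-normalised and pattern-corrected inhibition of the luciferase reporter signal at the single screening dose is 50% or more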
TWEAK-Fn14 inh: inhibitors of TWEAK-Fn14 signaling, primary screen, luciferase reporter cells, uHTS; TWEAK-stimulated Fn14 reporter cells, luciferase luminescence, 8 h; inhibition, % at 10 µM; 360,000 tested, 2% active; in the data active = inhibition above about 50%
aSyn 5UTR inh: MLPCN primary screen, SNCA 5' untranslated region. AID 1813, 2009. 300,000 tested, 0.82% active. inhibition, % (tested at 7.5 µM). alpha-synuclein 5'UTR reporter, inhibitor activity; in the data active = inhibition above about 60%;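 also: H4 neuroglioblastoma cells stably carrying SNCA 5'UTR luciferase fusion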
HSP90 inh: HSP90 inhibitors, primary screen, cell lysate, luminescence. AID 1789, 2009. Rabbit reticulocyte lysate, luciferase refolding luminescence, 3 h. inhibition, % at 5.6 µM. 290,000 tested, 0.91% active;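 active = inhibition above the screen-wide mean plus 3 SD, computed separately per campaign, cut at about 16% in these data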;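 also: inhibitors lower the luminescence because luciferase stays unfolded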
C8 TRAIL sens: viability loss with TRAIL in NB7+C8 cells, primary screen, TRAIL sensitizer project, cell-based, ATPlite luminescence | 360,000 tested, 1% active | AID 624354, 2012 | inhibition (viability loss, TRAIL sensitization), % at 10 µM;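 active = compounds causing at least 50% loss of cell viability in the single-dose screen, relative to plate controls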
HIF-2a inh: HIF-2a reporter inhibitors, primary screen, luminescence, 786-0 RCC cells. 786-0 RCC cells HIF-2a reporter, luciferase luminescence, overnight. inhibition, % at 18.8 µM. 360,000 tested, 0.72% active. AID 624352, 2012;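 active = inhibition of the luminescence signal of 40% or more relative to plate controls, in a single-dose primary screen at 18.75 µM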
Numbers stand for hits.

Screening Cc1ccccc1Sc1ncnc2onc(C)c12 returned TROY signal inh inactive, TWEAK-Fn14 inh inactive, aSyn 5UTR inh inactive, HSP90 inh inactive, C8 TRAIL sens inactive and HIF-2a inh inactive.
`CCOC(=O)Cc1csc(N/N=C\c2ccc(N(C)C)cc2)n1` gave TROY signal inh inactive, TWEAK-Fn14 inh 73, aSyn 5UTR inh inactive, HSP90 inh inactive, C8 TRAIL sens inactive and HIF-2a inh inactive.
For Cc1ccc(CNC(=O)c2oc3ccc(S(=O)(=O)N4CCC5(CC4)OCCO5)cc3c2C)cc1 the results were TROY signal inh inactive, TWEAK-Fn14 inh 54, aSyn 5UTR inh inactive, HSP90 inh inactive, C8 TRAIL sens inactive and HIF-2a inh inactive.
Cc1cc(-c2nc3ccccc3s2)ccc1N was read as TROY signal inh inactive, TWEAK-Fn14 inh 83.2, C8 TRAIL sens 72.4 and HIF-2a inh inactive.
Screening CC12CC3CC1C(C(=O)O2)C3C(=O)O (configuration not stated) returned TROY signal inh inactive, TWEAK-Fn14 inh inactive, C8 TRAIL sens inactive and HIF-2a inh inactive.
For COc1ccc(CC(=O)Nc2sc3c(c2C(N)=O)CCCC3)cc1 the results were TROY signal inh inactive, TWEAK-Fn14 inh inactive, aSyn 5UTR inh inactive, HSP90 inh inactive, C8 TRAIL sens inactive and HIF-2a inh inactive.
Screening COc1ccccc1CNCCS(=O)(=O)NN1CCOCC1 returned TROY signal inh inactive, TWEAK-Fn14 inh inactive, C8 TRAIL sens inactive and HIF-2a inh inactive.
Cc1c2cnn(CC(=O)N3CCOCC3)c(=O)c2c(C)n1Cc1ccc(F)cc1 was read as TROY signal inh inactive, TWEAK-Fn14 inh inactive, C8 TRAIL sens inactive and HIF-2a inh inactive.
`COc1ccccc1CNc1nc(NCc2ccccc2F)c2sccc2n1` gave TROY signal inh 58, TWEAK-Fn14 inh 90, C8 TRAIL sens inactive and HIF-2a inh inactive.
Screening Cc1nc2ccccc2c2oc(C(=O)NCc3ccccn3)cc12 returned TROY signal inh inactive, TWEAK-Fn14 inh inactive, aSyn 5UTR inh inactive, HSP90 inh inactive, C8 TRAIL sens inactive and HIF-2a inh inactive.
`Cc1cc(C)n(/N=C/c2cc([N+](=O)[O-])ccc2O)c(=O)c1` gave TROY signal inh 60, TWEAK-Fn14 inh inactive, aSyn 5UTR inh inactive, HSP90 inh inactive, C8 TRAIL sens inactive and HIF-2a inh inactive.
O=C(N/N=C/c1ccccn1)c1ccco1 was read as TROY signal inh inactive, TWEAK-Fn14 inh inactive, aSyn 5UTR inh inactive, HSP90 inh inactive, C8 TRAIL sens inactive and HIF-2a inh inactive.
`O=C(NNc1c2ccccc2nc2ccccc12)c1ccccc1O` gave TROY signal inh 53.9, TWEAK-Fn14 inh inactive, aSyn 5UTR inh inactive, HSP90 inh inactive, C8 TRAIL sens inactive and HIF-2a inh inactive.
`COc1cccc(NC(=O)N(C)C[C@H]2OCc3cnnn3CCCC(=O)N([C@H](C)CO)C[C@@H]2C)c1` gave TROY signal inh inactive, TWEAK-Fn14 inh inactive, C8 TRAIL sens inactive and HIF-2a inh inactive.
Screening COc1ccc(-c2csc(-c3ccccc3)n2)c(OC)c1 returned TROY signal inh inactive, TWEAK-Fn14 inh 56, aSyn 5UTR inh inactive, HSP90 inh inactive, C8 TRAIL sens inactive and HIF-2a inh inactive.
`COc1ccc(O)c(/C=N/NC(=O)c2ccc(OCc3cccc(Br)c3)cc2)c1` gave TROY signal inh inactive, TWEAK-Fn14 inh inactive, aSyn 5UTR inh 82, HSP90 inh inactive, C8 TRAIL sens inactive and HIF-2a inh inactive.
`C[C@@H]1CN([C@@H](C)CO)C(=O)c2cc(C#Cc3ccccc3)cnc2O[C@H]1CN(C)C(=O)c1ccccc1F` gave TROY signal inh inactive, TWEAK-Fn14 inh inactive, C8 TRAIL sens inactive and HIF-2a inh inactive.
For Cc1ccc(NS(=O)(=O)c2ccc(Cl)s2)nc1 the results were TROY signal inh inactive, TWEAK-Fn14 inh inactive, aSyn 5UTR inh inactive, HSP90 inh inactive, C8 TRAIL sens inactive and HIF-2a inh inactive.
`O=C(CSc1nnc(NC(=O)c2ccccc2)s1)NCc1ccco1` gave TROY signal inh inactive, TWEAK-Fn14 inh inactive, aSyn 5UTR inh inactive, HSP90 inh inactive, C8 TRAIL sens 61.2 and HIF-2a inh inactive.
For CCC(C)C(CO)NCCCn1cnc2c(OC)ncnc21 (configuration not stated) the results were TROY signal inh inactive, TWEAK-Fn14 inh inactive, C8 TRAIL sens inactive and HIF-2a inh inactive.
`COCCn1c(COc2ccc(C)cc2)nc2ccccc21` gave TWEAK-Fn14 inh 65, aSyn 5UTR inh inactive, HSP90 inh inactive, C8 TRAIL sens inactive and HIF-2a inh inactive.
For COc1ccccc1N1CCN(C(=O)c2ccc3[nH]c(C)c(C)c3c2)CC1 the results were TROY signal inh inactive, TWEAK-Fn14 inh inactive, aSyn 5UTR inh 72, HSP90 inh inactive, C8 TRAIL sens inactive and HIF-2a inh inactive.
Nc1ccn(C(C=O)CC(C=O)CO)c(=O)n1 (configuration not stated) was read as TROY signal inh inactive, TWEAK-Fn14 inh inactive, C8 TRAIL sens inactive and HIF-2a inh inactive.
c1ccc(OCCn2cnc3ccccc32)cc1 was read as TROY signal inh inactive, TWEAK-Fn14 inh inactive, aSyn 5UTR inh inactive, HSP90 inh inactive, C8 TRAIL sens inactive and HIF-2a inh inactive.
Screening O=C(N/N=C\c1cccc(Cl)c1)c1n[nH]c2c1CCCC2 returned TROY signal inh inactive, TWEAK-Fn14 inh inactive, aSyn 5UTR inh inactive, HSP90 inh inactive, C8 TRAIL sens inactive and HIF-2a inh inactive.
`CC(=O)Oc1ccc(C(=O)Nc2ccc(C3(C#N)CCCC3)cc2)cc1` gave TROY signal inh inactive, TWEAK-Fn14 inh inactive, aSyn 5UTR inh inactive, HSP90 inh inactive, C8 TRAIL sens inactive and HIF-2a inh inactive.
For O=[N+]([O-])c1ccc(S(=O)(=O)NN=Cc2ccc(Cl)c(Cl)c2)cc1 the results were TROY signal inh inactive, TWEAK-Fn14 inh inactive, C8 TRAIL sens inactive and HIF-2a inh inactive.
O=C(NCc1ccccc1Br)c1cccc2c1C(=O)c1ccc(-c3ccc(OC(F)(F)F)cc3)cc1S2(=O)=O was read as TROY signal inh inactive, TWEAK-Fn14 inh inactive, C8 TRAIL sens 54 and HIF-2a inh inactive.
For Cc1nnsc1C(=O)N/N=C/c1ccc2ccccc2c1O the results were TROY signal inh inactive, TWEAK-Fn14 inh 54, aSyn 5UTR inh 120, HSP90 inh inactive, C8 TRAIL sens inactive and HIF-2a inh inactive.
Screening CCC(=O)Nc1nonc1-c1nc2ccccc2n1Cc1cccc2ccccc12 returned TROY signal inh inactive, TWEAK-Fn14 inh inactive, aSyn 5UTR inh 67, HSP90 inh inactive, C8 TRAIL sens inactive and HIF-2a inh inactive.

Assay outcomes (PubChem)
